Bioassay records (PubChem BioAssay)
Six1-Eya2 blk – qHTS Assay for Inhibitors of the Six1/Eya2 Interaction; actives 0.56% (n = 360,000); AID 651725, 2012; AlphaScreen GST-Six1/His-Eya2 binding, biochemical; active compounds read low; activity change, % (concentration not given with the values); Homeobox protein SIX1 (Homo sapiens) + Protein phosphatase EYA2 (Homo sapiens), …; in the data active = activity change below about -65%; inconclusive = mostly about -30% to -63%
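Six1/Eya2 binding was read as AlphaScreen signal after compounds were pinned into GST-Six1 plus His-tagged Eya2 (5X stock 250/500 nM) in pH 8.0 Tris/NaCl/TCEP buffer, beads added, then incubated 1 h, 37 C, dark.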
PKM2 act – qHTS Assay for Activators of Human Muscle isoform 2 Pyruvate Kinase; Pyruvate kinase PKM (Homo sapiens), P14618; purified PKM2, Kinase-Glo ATP luminescence, activation; response scale: 0% is enzyme alone, no compound; Potency, µM (top dose mostly 57.5 µM), inactives show at the top dose activation, usual class: activators; actives 0.34% (n = 260,000); AID 1631, 2009; also: potency is read from the fitted curve at half-maximal effect; nearly all actives have a fitted effect of over 55% in size
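Purified hPK-M2 (>95% pure) converted ADP (0.1 mM final) to ATP with 0.5 mM PEP in 50 mM imidazole pH7.2, KCl, MgCl2, Tween 20, BSA; 1 h at room temperature. ATP detected by Kinase-Glo luminescence.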
VP16 counter – VP16 counterscreen qHTS for inhibitors of ROR gamma transcriptional activity; actives 3.5% (n = 310,000); AID 2546, 2010; Potency, µM (series often up to 53.6 µM), without a hit: at the top dose activity, negative = inhibition, most hits filed as inhibitors; Drosophila S2 Gal4-VP16 UAS-luciferase, luminescence, 20 h;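 also: Gal4-VP16 expression switched on by copper sulfate through the metallothionein promoter; potency is read from the fitted curve at half-maximal effect; nearly all actives have a fitted effect of over 50% in size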
RORgamma inh – qHTS for inhibitors of ROR gamma transcriptional activity; Nuclear receptor ROR-gamma (Mus musculus), P51450; Drosophila S2 Gal4-RORgamma UAS-luciferase reporter, 20 h; Potency, µM (highest dose often 53.6 µM), for the others: at the highest dose activity change, negative = inhibition, actives largely listed as inhibitors; actives 5.4% (n = 310,000); also: potency is read from the fitted curve at half-maximal effect; nearly all actives have a fitted effect of over 60% in size
Target sequence (P51450 whole entry, looked up, the tested form may be a part): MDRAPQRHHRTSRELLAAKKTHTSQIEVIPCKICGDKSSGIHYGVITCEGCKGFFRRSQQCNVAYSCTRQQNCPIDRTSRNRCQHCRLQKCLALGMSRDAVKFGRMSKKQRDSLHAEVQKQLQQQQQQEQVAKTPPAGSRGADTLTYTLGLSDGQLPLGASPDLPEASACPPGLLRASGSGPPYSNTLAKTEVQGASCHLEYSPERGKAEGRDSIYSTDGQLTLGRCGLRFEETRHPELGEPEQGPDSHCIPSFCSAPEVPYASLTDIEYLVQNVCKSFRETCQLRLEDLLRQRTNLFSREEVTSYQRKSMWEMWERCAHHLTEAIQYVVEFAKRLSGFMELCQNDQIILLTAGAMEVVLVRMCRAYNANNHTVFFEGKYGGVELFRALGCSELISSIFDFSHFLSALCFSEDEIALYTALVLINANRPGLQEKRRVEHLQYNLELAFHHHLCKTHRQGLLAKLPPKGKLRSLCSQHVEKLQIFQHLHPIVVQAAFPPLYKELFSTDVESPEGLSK
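Read-out: Photinus luciferase luminescence; inhibitors lower reporter signal. Insect Schneider cells with Gal4-ROR gamma fusion under metallothionein promoter, UAS reporter; 700 uM final copper sulfate induction, 20 hr, ambient temperature.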
CtBP-E1A blk – qHTS Assay for Inhibitors of the CtBP/E1A Interaction | activity change, % (no concentration beside the values) | actives 0.49% (n = 340,000) | AlphaScreen GST-E1A/His-CtBP binding, 1536-well; active compounds read low | CtBP / adenovirus E1A interaction (AlphaScreen); in the data active = activity change below about -65%; inconclusive = mostly about -30% to -63%
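Steps: dispense buffer (Tris pH 8.0, NaCl 300 mM, TCEP 1 mM, BSA, Tween 20); add 5X protein mix (GST-E1A, His-CtBP, 125 nM each); pin 23 nL compound; 2 h at 37 °C, dark; add 5X beads (50 ug/mL); 1 h; read.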
An asterisk follows results filed as active; [ ] = dose if it differs, or a comment. Rows were chosen to be rich in hits. Some 5.6% of all compounds tested hit in one or more screens of this group. Unless noted, calls follow the shape of the dose curve; as a rule, active = well fitted curve in the direction sought with a large enough effect; inconclusive = small, poorly fitted or top-dose-only effect, or another doubt; inactive = no such curve, though single readings can be large; an effect the other way counts as inactive or inconclusive. % is scaled to controls: 0 for no effect and ±100 for the full control effect.

O=C(CN(Cc1ccc(Cl)cc1)C(=O)CNS(=O)(=O)c1ccc(F)cc1)NCC1CCCO1 (stereo not drawn) was read as Six1-Eya2 blk 4.6, VP16 counter -2.2%, RORgamma inh 11.3% and CtBP-E1A blk 1.0.
`CC(=O)Nc1nnc(-c2c(-c3c(Cl)cccc3Cl)noc2C)o1` gave Six1-Eya2 blk -24.9, PKM2 act 8.6%, VP16 counter inconclusive, RORgamma inh 10µM* and CtBP-E1A blk -27.2.
Screening CC1=C(C(=O)OCc2ccccc2)C(c2ccc([N+](=O)[O-])cc2)NC(=O)N1CCCC(=O)O (stereo not drawn) returned Six1-Eya2 blk -6.2, PKM2 act 1.1%, VP16 counter 3.4%, RORgamma inh -30.0% and CtBP-E1A blk -1.0.
Screening COc1cccc(N2CCN(C(=S)Nc3ccc(C)cc3C)CC2)c1 returned Six1-Eya2 blk -2.1, PKM2 act 4.3%, VP16 counter -16.6% and RORgamma inh 5.62µM*.
`Cc1ccc(C)c(-n2c(-c3cccnc3)n[nH]c2=S)c1` gave Six1-Eya2 blk 3.0, PKM2 act 2.5%, VP16 counter -7.1%[10 µM], RORgamma inh 10µM* and CtBP-E1A blk 6.0.
Screening Cc1cccc(OCCCC(=O)Nc2nc3ccccc3[nH]2)c1 returned Six1-Eya2 blk 6.9, PKM2 act 1.7%, VP16 counter -21.0%, RORgamma inh 14.1µM* and CtBP-E1A blk -1.2.
C=CCN(CC=C)S(=O)(=O)c1ccc(NC(=S)NC(=O)C2CC2)cc1 was read as Six1-Eya2 blk -15.8, PKM2 act -0.1%, VP16 counter inconclusive, RORgamma inh 11.2µM* and CtBP-E1A blk -19.8.
`O=C(NC(=S)NNC(=O)c1ccc(Cl)cc1Cl)c1cccnc1` gave Six1-Eya2 blk 0.1, PKM2 act -15.3%, VP16 counter 20µM*, RORgamma inh 12.6µM* and CtBP-E1A blk -9.6.
CS(=O)(=O)c1ccccc1-c1nnc(NC(=O)Cc2ccccc2)o1 was read as Six1-Eya2 blk inconclusive, VP16 counter inconclusive, RORgamma inh 11.2µM* and CtBP-E1A blk -7.8.
`CC(Oc1cccc2cccnc12)C(=O)N/N=C/c1ccccc1` (stereo not drawn) gave Six1-Eya2 blk -5.3, PKM2 act 0.8%, VP16 counter -0.7%, RORgamma inh 17.7% and CtBP-E1A blk -17.4.
`c1ccc(Nc2ccnc(Nc3ccccc3)n2)cc1` gave Six1-Eya2 blk 0.1, PKM2 act 2.0%, VP16 counter inconclusive, RORgamma inh -20.2% and CtBP-E1A blk 0.0.
Cc1ccc(SCCNC(=S)Nc2ccc(C)c(C)c2)cc1 was read as Six1-Eya2 blk -16.5, PKM2 act 3.7%, VP16 counter 8.91µM*, RORgamma inh 4.47µM* and CtBP-E1A blk -21.7.
Screening COc1cccc(-c2nccc(NCCc3c[nH]c4ccc(OC)cc34)n2)c1 returned VP16 counter 5.4% and RORgamma inh inconclusive.
For Fc1ccccc1COc1ccc(/C=N/NC(=S)NCc2ccccc2)cc1 the results were Six1-Eya2 blk -8.7, PKM2 act -0.1%, VP16 counter 1µM*, RORgamma inh 0.891µM* and CtBP-E1A blk -2.4.
`CCCCC(=O)Nc1nnc(SCC(=O)NC2CCCC2)s1` gave Six1-Eya2 blk 4.3, PKM2 act 0.4%, VP16 counter -3.2%, RORgamma inh 9.5% and CtBP-E1A blk -2.5.
Oc1ccccc1/C=N/Nc1cc(N2CCCC2)nc(N2CCCC2)n1 was read as Six1-Eya2 blk inconclusive, PKM2 act 8.7%, VP16 counter inconclusive, RORgamma inh 11.2µM* and CtBP-E1A blk 0.0.
For CC(C)c1ccc(NC(=S)Nc2ccc(OC(F)(F)F)cc2)cc1 the results were Six1-Eya2 blk -5.0, PKM2 act 0.8%, VP16 counter 11.2µM*, RORgamma inh 8.91µM* and CtBP-E1A blk 11.7.
Screening COc1ccc(C2=NS(=O)(=O)N(C)C(C(=O)Nc3ccc(C(C)=O)cc3)=C2)cc1OC returned Six1-Eya2 blk -12.8, PKM2 act -1.6%, VP16 counter 15.8µM*, RORgamma inh 13.9% and CtBP-E1A blk -5.5.
`COc1ccccc1C(=O)N1CCN(S(=O)(=O)c2ccccc2)CC1` gave Six1-Eya2 blk 6.8, PKM2 act 7.0%, VP16 counter -0.6%, RORgamma inh 11.2µM* and CtBP-E1A blk -3.8.
For Cc1ccc(-n2[nH]c(C)c(C=Nc3cc(C)ccn3)c2=O)cc1 the results were Six1-Eya2 blk 0.4, PKM2 act -44.2%, RORgamma inh -1.6%[0.365 µM] and CtBP-E1A blk -1.3.
CCCN1C(=O)C(O)(CC(=O)c2cccc(OC)c2)c2ccccc21 (stereo not drawn) was read as Six1-Eya2 blk 7.3, PKM2 act 22.7%, VP16 counter 14.1µM*, RORgamma inh -17.3% and CtBP-E1A blk 5.3.
For CCn1c(-c2ccccc2SC)n[nH]c1=S the results were Six1-Eya2 blk 0.0, PKM2 act -8.4%, VP16 counter -11.0%, RORgamma inh 14.1µM* and CtBP-E1A blk 17.7.
Screening CSc1cccc(NC(=O)CN2C(=O)c3ccccc3S2(=O)=O)c1 returned Six1-Eya2 blk 0.6, PKM2 act 2.6%, VP16 counter 12.6µM*, RORgamma inh -27.3% and CtBP-E1A blk 1.5.
Screening CCCCNC(=NCc1cccc(C(F)(F)F)c1)Nc1ccccc1 returned Six1-Eya2 blk 4.7, VP16 counter -4.1%, RORgamma inh -1.2% and CtBP-E1A blk 4.5.
Screening CC(C)Oc1ccc(S(=O)(=O)N2CCOCC2)cc1NC(=O)C1=NN(c2ccccc2)C(=O)CC1 returned Six1-Eya2 blk -24.2 and CtBP-E1A blk -1.4.
`FC(F)(F)c1cnc(COc2ccc(Cl)cc2Cl)c(Cl)c1` gave Six1-Eya2 blk 48.0, PKM2 act -6.4%, VP16 counter 2.8%, RORgamma inh 4.1% and CtBP-E1A blk 38.9.
For COc1ccccc1N1C(=S)N=C(Nc2c(C)cccc2C)C12CCCC2 the results were Six1-Eya2 blk 5.5, PKM2 act -0.3%, VP16 counter inconclusive, RORgamma inh 7.94µM* and CtBP-E1A blk -2.2.
Screening CCOc1cc(/C=N/Nc2nc(Nc3ccccc3)nc(N3CCCCC3)n2)ccc1OCC(=O)O returned Six1-Eya2 blk -6.6, PKM2 act 11.6%, VP16 counter inconclusive, RORgamma inh 4.47µM* and CtBP-E1A blk -7.3.
`CCn1c(SCC(=O)c2ccc(C)cc2)nnc1-c1ccoc1C` gave Six1-Eya2 blk -1.4, PKM2 act -5.2%, VP16 counter 15.8µM*, RORgamma inh inconclusive and CtBP-E1A blk -0.4.
Screening COc1cccc(Cn2c(=O)c(C)nc3cnc(N(C)C)nc32)c1 returned VP16 counter -2.2% and RORgamma inh -18.7%.
For COc1ccc(CCNC(=O)c2ccc3nc(N4CCCCC4)sc3c2)cc1OC the results were Six1-Eya2 blk -1.9, PKM2 act -1.2%, VP16 counter inconclusive, RORgamma inh 2.24µM* and CtBP-E1A blk -2.3.
